High-throughput results (PubChem BioAssay)
Platelet DG rel: inhibitors of platelet dense granule secretion, primary screen, cell-based, MLPCN, human platelets; human platelet-rich plasma, SFLLRN dense granule ATP release, luminescence; inhibition, %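 (compounds screened at 7.5 µM in platelet-rich plasma)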; 0.22% of 300,000 active; AID 1663, 2009;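 active = mean replicate score, as percent of positive control, at or above 50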
SENP8 block-1: human SENP8 protease inhibitors, primary screen, biochemical, fluorescence, Nedd8 protein substrate, uHTS. Sentrin-specific protease 8 (Homo sapiens), Q96LD8. 0.64% of 360,000 active. recombinant SENP8. inhibition, % at 20 µM; in the data active = inhibition mostly above about 40%, no sharp cut-off; inactive = mostly below about 27%
SENP8 block-2: SENP8 protease inhibitors, primary screen, biochemical, luminescence. Sentrin-specific protease 8 (Homo sapiens), Q96LD8. purified SENP8, Z-RLRGG-aminoluciferin cleavage. inhibition, % at 10 µM. 1.2% of 330,000 active. AID 2540, 2010; in the data active = inhibition above about 50%
SENP6 block: SENP6 protease inhibitors, primary screen, biochemical, luminescence, uHTS | Recombinant SENP6 catalytic domain, aminoluciferin luminescence | inhibition, % at 10 µM | 1.8% of 330,000 active | AID 2599, 2010;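 active = inhibition above about 50% at the single tested dose, limit read from the data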
Target sequence (Q9GZR1 628-1112 limits assumed): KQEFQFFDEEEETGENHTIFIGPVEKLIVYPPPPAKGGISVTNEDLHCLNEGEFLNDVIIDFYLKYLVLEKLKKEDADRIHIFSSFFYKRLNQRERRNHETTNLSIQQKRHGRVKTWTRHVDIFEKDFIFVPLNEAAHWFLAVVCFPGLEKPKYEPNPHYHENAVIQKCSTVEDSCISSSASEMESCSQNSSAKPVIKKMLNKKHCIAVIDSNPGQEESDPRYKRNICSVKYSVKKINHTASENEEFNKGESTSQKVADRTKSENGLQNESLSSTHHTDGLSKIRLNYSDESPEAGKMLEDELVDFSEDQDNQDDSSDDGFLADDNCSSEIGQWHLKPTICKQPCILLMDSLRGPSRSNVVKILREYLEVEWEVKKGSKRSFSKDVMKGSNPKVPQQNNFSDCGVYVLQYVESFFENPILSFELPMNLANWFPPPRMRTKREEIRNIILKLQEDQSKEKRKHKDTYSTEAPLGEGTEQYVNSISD
SENP7 block: SENP7 protease inhibitors, primary screen, biochemical, luminescence, uHTS. Sentrin-specific protease 7 (Homo sapiens), Q9BQF6. recombinant SENP7, Z-RLRGG-aminoluciferin luminescence, 40 min. inhibition, % at 5 µM. 1.5% of 330,000 active. AID 434973, 2010;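 active = inhibition above about 50% at the single test dose, limit read from the data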
SENP8 confirm: SENP8 protease inhibitors, retest, confirmation, biochemical, luminescence, single concentration; shares compounds with SENP7 block; Recombinant SENP8, Z-RLRGG-aminoluciferin luminescence, 60 min; inhibition, % at 12.5 µM; 40% of 6,200 active; AID 488912, 2010;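 active = mean inhibition across replicates above about 50%, limit read from the data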
SENP6 conf: SENP6 protease inhibitors, confirmation, biochemical, luminescence, single concentration | 58% of 6,200 active | inhibition, % at 12.5 µM | shares compounds with SENP7 block | recombinant SENP6, Z-RLRGG-aminoluciferin luminescence
SENP7 conf: SENP7 protease inhibitors, retest, confirmation, biochemical, luminescence, single concentration; shares compounds with SENP7 block; recombinant SENP7, Z-RLRGG-aminoluciferin luminescence, 40 min; inhibition, % at 12.5 µM; 69% of 6,200 active
Casp3 select: caspase-3 protease inhibitors, confirmation, selectivity assay for SENP inhibitor project, biochemical, single concentration. shares compounds with SENP7 block. purified caspase-3, Z-DEVD-aminoluciferin luminescence, 60 min. inhibition, % at 12.5 µM. 60% of 6,200 active. AID 488918, 2010;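 active = mean inhibition above about 50%, limit read from the data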
SENP luc ctr: luminescence interference (SENP counter-screen); shares compounds with SENP7 block; Pre-incubated SENP8/Z-RLRGG-aminoluciferin, luciferase luminescence interference; inhibition, % at 12.5 µM; 39% of 6,200 active;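 active = mean inhibition above about 50% when retested at one dose, limit read from the data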
Hits are given with their value; - = inactive; ? = inconclusive; . = not tested or not shown. Rows were chosen to be rich in hits. Some 2.4% of all compounds tested hit in one or more screens of this group.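 Rule for the calls, unless noted: active = mean inhibition above about 50% in the one-dose retest (limit read from the data); inactive = the rest.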

SMILES	Platelet DG rel	SENP8 block-1	SENP8 block-2	SENP6 block	SENP7 block	SENP8 confirm	SENP6 conf	SENP7 conf	Casp3 select	SENP luc ctr
Cc1ccccc1N=Cc1cccc(O)c1O	-	-	-	-	-	.	.	.	.	.
O=C(Nc1cccc(O)c1)c1noc2c1CCc1ccccc1-2	50.8	-	95.5	97.2	98.6	94.5	95.7	102.5	93.5	92.5
CC(=O)Nc1nc2ccc(Br)cc2s1	-	-	56	80	70	72	69	92	74	59
O=S(=O)(NCCc1ccccc1)c1ccc(Br)cc1	-	-	-	-	-	.	.	.	.	.
Cc1ccc(C(=O)O/N=C(\N)c2ccccn2)c(C)c1	-	-	95	99	102	100	101	104	99	99
CCCCN(C)C(=O)c1cc2cc3ccc(OC)cc3nc2s1	-	-	91	91	95	91	97	101	96	54
O=C(/C(=C(\[O-])c1ccccc1)[n+]1ccc2ccccc2c1)c1ccccc1	-	-	.	.	.	.	.	.	.	.
Cc1cc(=O)oc2cc(NC(=O)c3ccccc3OC(F)F)ccc12	-	-	-	-	-	.	.	.	.	.
Cc1ccc2c(c1)Sc1c(ccc3ccccc13)N2	-	-	56	80	-	-	-	-	-	-
O=C(Nc1nc(-c2cc(F)ccc2F)cs1)c1ccccn1	-	-	-	-	-	.	.	.	.	.
CCOC(=O)n1c(O)c(N=NC(N)=S)c2cc(C)ccc21	-	-	-	-	-	.	.	.	.	.
CCOC(=O)c1ccc2nc(NC(=O)c3ccco3)sc2c1	-	-	85	93	90	-	-	78	51	-
COc1ccc(-c2cc(=O)c3c(O)c(OC)c(O)cc3o2)cc1	-	-	83	84	87	90	90	99	89	55
COc1cccc(-c2nc(C(=O)NCC3CCCO3)cc3c2[nH]c2ccccc23)c1 (centres undefined)	-	-	-	-	-	.	.	.	.	.
O=C1C2CC=CCC2C(=O)N1c1ccc(NCCc2ccccc2)c([N+](=O)[O-])c1 (centres undefined)	-	-	-	-	-	.	.	.	.	.
Clc1ccc(-c2nsc(N3CCOCC3)n2)c(Cl)c1	-	-	64.9	77.1	68.2	66.3	64.3	88.8	71.8	-
COCCCN=Cc1c(C)[nH]n(-c2ccc(Br)c(C)c2)c1=O	-	-	-	53.0	-	-	-	-	-	-
CN(CCC#N)c1ccc(/C=C(\C#N)c2ccccn2)cc1	-	-	79.8	75.9	-	91.1	91.6	99.3	89.1	92.0
O=C(Nc1ccccc1)Nc1ccc2snnc2c1	-	-	-	62	62	56	54	77	-	63
COc1ccc(C(=O)N/N=C(\CCC(=O)O)c2ccc(C(C)(C)C)cc2)cc1OC	-	-	-	-	-	.	.	.	.	.
COc1ccccc1NC(=O)COC(=O)c1ccc([N+](=O)[O-])s1	-	-	72	91	51	75	85	-	-	-
Cc1cccc(-n2ncc3c(N4CCOCC4)ncnc32)c1	-	-	70	71	79	78	76	91	86	61
O=C(c1cc(-c2ccc(Br)cc2)on1)N1CCCC1	-	-	-	55	-	-	-	-	-	-
O=S(=O)(O)c1ccc(N=NNc2ccc(Br)cc2)cc1	-	-	90	89	90	91	91	99	85	93
Cc1[nH]n(C(N)=S)c(=O)c1N=Nc1cc(C(F)(F)F)ccc1Cl	-	-	-	-	-	.	.	.	.	.
SMILES	Platelet DG rel	SENP8 block-1	SENP8 block-2	SENP6 block	SENP7 block	SENP8 confirm	SENP6 conf	SENP7 conf	Casp3 select	SENP luc ctr
CCOC(=O)c1csc(NC(=O)c2ccc3c(c2)OCCO3)n1	-	-	-	-	-	.	.	.	.	.
O=C(O)/C=C\C(=O)Nc1ccc(N2CCN(c3ccc(Cl)cc3)CC2)cc1	-	-	-	-	-	.	.	.	.	.
Cc1cc([N+](=O)[O-])ccc1NC(=O)CN1C2CCC1CC(NC(=O)NC13CC4CC(CC(C4)C1)C3)C2 (centres undefined)	-	-	-	-	-	.	.	.	.	.
CCCOc1ccc(/C=N/Nc2ccccc2[N+](=O)[O-])c(O)c1	-	-	94.3	96.4	99.2	57.8	-	-	77.5	-
CN1/C(=C/C=C(C#N)C#N)C(C)(C)c2ccccc21	-	-	-	-	-	.	.	.	.	.
O=C(Nc1ccc(F)c(Cl)c1)c1ccc2c(=O)n3c(nc2c1)CCCCC3	-	-	-	76	69	-	60	91	62	-
O=C(Nc1ccc2c(c1)CCC2)c1ccccc1F	-	-	70	92	80	-	86	99	85	85
CCOc1cccc(/C=C2\NC(=S)N(c3ccccc3)C2=O)c1O	-	-	91	92	87	83	98	102	94	69
O=C(c1ccc(CS(=O)c2cccc(Cl)c2)o1)N1CCCCCC1 (centres undefined)	-	-	-	-	-	.	.	.	.	.
Oc1cc(NCCc2cccnc2)cc2cccnc12	.	-	-	71.6	-	-	-	-	88.1	-
CC(C(=O)O)c1ccc(C(=O)c2ccccc2)s1 (centres undefined)	.	-	52	68	-	62	52	79	88	61
O=C(Nc1ccc(C(=O)N2CCCCC2)cc1)C1=CSCCO1	-	-	68	79	81	78	74	91	91	77
O=C1c2ccccc2C(=O)C1c1ccc(Br)cc1	-	-	93	94	-	96	94	100	89	95
CCOC(=O)CN1C(=O)S/C(=C\c2ccc(-c3cccc(C(=O)O)c3C)o2)C1=O	-	-	-	55	-	-	-	52	-	-
COc1ccc(CN(C)C(=O)c2cccc(C(=O)N(C)Cc3ccc(OC)cc3)c2)cc1	-	-	-	-	-	.	.	.	.	.
CCN(CC)c1ccc(/C=N\NC(N)=O)cc1	-	-	-	-	-	.	.	.	.	.
Cc1cc(NC(=O)c2cccc(F)c2)ncc1NC(=O)c1ccco1	?	-	82	94	93	87	87	99	95	88
CCOC(=O)c1cnn(-c2ccccc2)c1NC(=O)CN1CCCCC1	-	-	-	-	-	.	.	.	.	.
Cc1ccc(C2=NNC(C(O)C(O)C(O)C(C)O)S2)cc1 (centres undefined)	-	-	-	-	-	.	.	.	.	.
Cc1ccc(OCc2nnc(SC(C)C(=O)O)n2Cc2ccccc2)cc1 (centres undefined)	-	-	-	-	-	.	.	.	.	.
